Results as given in PubChem BioAssay (EPA / NIEHS).
Calls of active or inactive are those of the source. Rule for the calls: active = hit-call score of the fitted dose curve at least 0.9, where 1 is the maximum; inactive = score below 0.9.

target: Transcription factor E2F1 (Homo sapiens) (UniProt Q01094); test: ATG_E2F_CIS: Attagene CIS-FACTORIAL HepG2 Assay for human E2F Transcription Factor 1 (AID 2282935); conditions: HepG2 Attagene cis-reporter, E2F reporter RNA transcripts; actives raise or lower the signal
Sequence (Q01094 whole entry, looked up): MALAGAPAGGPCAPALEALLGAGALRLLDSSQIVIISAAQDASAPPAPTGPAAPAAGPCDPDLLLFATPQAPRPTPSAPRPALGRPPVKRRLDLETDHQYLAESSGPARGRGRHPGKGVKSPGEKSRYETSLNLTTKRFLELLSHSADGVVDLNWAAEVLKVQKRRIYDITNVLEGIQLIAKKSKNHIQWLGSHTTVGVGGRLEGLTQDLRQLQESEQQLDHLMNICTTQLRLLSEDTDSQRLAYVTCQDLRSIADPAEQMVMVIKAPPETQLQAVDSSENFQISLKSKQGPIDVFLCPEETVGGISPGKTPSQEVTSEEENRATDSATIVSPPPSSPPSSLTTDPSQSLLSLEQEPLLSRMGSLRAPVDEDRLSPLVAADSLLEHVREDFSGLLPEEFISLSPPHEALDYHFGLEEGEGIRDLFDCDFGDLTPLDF
How it was run: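 Transient MRTU transfection of HepG2; 24 h compound exposure; RNA → oligo(dT) RT → PCR → FAM label → HpaI cut → CE fluorescence. Gain/loss of signal fit against DMSO.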

Q: With `C[Si](C)(C)C(F)(F)C(F)(F)C(F)(F)F` as the molecule, how does the outcome read?
A: inactive

Q: For `FC(F)C(F)(F)COCC1CO1` (stereo unspecified), which outcome is on record?
A: inactive

Q: With `CCN(CC)C(=S)SSC(=S)N(CC)CC` as the molecule, how does the outcome read?
A: inactive

Q: For `CCOC(N)=O`, which outcome is on record?
A: inactive

Q: Which outcome does the source give for `CCc1cccc(CC)c1N` here?
A: inactive

Q: With `Cc1cccc(O)c1C` as the molecule, how does the outcome read?
A: inactive

Q: For `C[C@]12C=CC(=O)C=C1CC[C@H]1[C@@H]3C[C@@H](O)[C@](O)(C(=O)CO)[C@@]3(C)C[C@H](O)[C@@]12F`, which outcome is on record?
A: inactive

Q: For `OCCOCCOCCO`, which outcome is on record?
A: inactive

Q: With `Cc1nc(-c2ccccn2)ncc1C(=O)Nn1cc(C)c2cc(F)ccc21` as the molecule, how does the outcome read?
A: inactive

Q: Which outcome does the source give for `O=S(=O)(O)CCC(F)(F)C(F)(F)C(F)(F)C(F)(F)C(F)(F)C(F)(F)F` here?
A: inactive

Q: Which outcome does the source give for `O=C1CN(N=Cc2ccc([N+](=O)[O-])o2)C(=O)N1` here?
A: inactive

Q: For `FC(F)(F)COC(OCC(F)(F)F)OCC(F)(F)F`, which outcome is on record?
A: inactive

Q: With `FC(F)(F)C(F)(F)C(F)(F)C(F)(F)C(F)(F)C(F)(F)I` as the molecule, how does the outcome read?
A: inactive

Q: Which outcome does the source give for `O=C(O)CO` here?
A: inactive

Q: For `O=C(Cl)C(F)(F)C(F)(F)C(F)(F)C(=O)Cl`, which outcome is on record?
A: inactive

Q: For `NC(N)=O`, which outcome is on record?
A: inactive

Q: For `OCc1c[nH]c2ccccc12`, which outcome is on record?
A: inactive

Q: With `S=P(N1CC1)(N1CC1)N1CC1` as the molecule, how does the outcome read?
A: inactive

Q: Which outcome does the source give for `CCCCC(CC)C(=O)OCCOCCOCCOC(=O)C(CC)CCCC` (stereo unspecified) here?
A: inactive

Q: With `CC(C)c1nnc2ccc(-c3ocnc3-c3cc(F)ccc3F)cn12` as the molecule, how does the outcome read?
A: inactive

Q: For `CCCCCCCC1CCC(=O)O1` (stereo unspecified), which outcome is on record?
A: inactive

Q: Which outcome does the source give for `NCC(F)(F)C(F)(F)C(F)(F)C(F)(F)F` here?
A: inactive

Q: For `CCCCCCCCCCCCCCO`, which AC50 is on record?
A: 158 µM (active)

Q: Which outcome does the source give for `CCCCCCCCCC` here?
A: inactive

Q: With `OC(O)(C(F)C(O)(O)C(F)(F)F)C(F)(F)F` as the molecule, how does the outcome read?
A: inactive

Q: Which outcome does the source give for `FC(F)=C(F)C(F)(F)C(F)(F)C(F)(F)C(F)(F)C(F)(F)C(F)(F)F` here?
A: inactive

Q: With `O=C(N[C@H](CO)[C@H](O)c1ccc([N+](=O)[O-])cc1)C(Cl)Cl` as the molecule, how does the outcome read?
A: inactive

Q: Which outcome does the source give for `OCCC(F)(F)C(F)(F)C(F)(F)C(F)(F)F` here?
A: inactive

tested on: not listed separately; test: ATG_E_Box_CIS: Attagene CIS-FACTORIAL HepG2 Assay for human Enhancer Box (E-box) (AID 2282936); conditions: HepG2 E-box cis-reporter transcription, actives raise or lower the signal
How it was run: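 Transiently transfected HepG2, endogenous TF-driven reporters, 24 h dosing. Readout: RT-PCR plus capillary electrophoresis of fluorescent reporter fragments. Gain or loss of signal fitted bidirectionally against DMSO baseline.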

Q: For `C[Si](C)(C)C(F)(F)C(F)(F)C(F)(F)F`, which outcome is on record?
A: inactive

Q: Which outcome does the source give for `FC(F)C(F)(F)COCC1CO1` (stereo unspecified) here?
A: inactive

Q: Which AC50 does the source give for `CCN(CC)C(=S)SSC(=S)N(CC)CC` here?
A: 18.9 µM (active)

Q: With `CCOC(N)=O` as the molecule, how does the outcome read?
A: inactive

Q: With `CCc1cccc(CC)c1N` as the molecule, how does the outcome read?
A: inactive

Q: For `Cc1cccc(O)c1C`, which outcome is on record?
A: inactive

Q: With `C[C@]12C=CC(=O)C=C1CC[C@H]1[C@@H]3C[C@@H](O)[C@](O)(C(=O)CO)[C@@]3(C)C[C@H](O)[C@@]12F` as the molecule, how does the outcome read?
A: inactive

Q: For `OCCOCCOCCO`, which outcome is on record?
A: inactive

Q: For `Cc1nc(-c2ccccn2)ncc1C(=O)Nn1cc(C)c2cc(F)ccc21`, which outcome is on record?
A: inactive

Q: Which outcome does the source give for `O=S(=O)(O)CCC(F)(F)C(F)(F)C(F)(F)C(F)(F)C(F)(F)C(F)(F)F` here?
A: inactive

Q: With `O=C1CN(N=Cc2ccc([N+](=O)[O-])o2)C(=O)N1` as the molecule, how does the outcome read?
A: inactive

Q: For `FC(F)(F)COC(OCC(F)(F)F)OCC(F)(F)F`, which outcome is on record?
A: inactive

Q: Which outcome does the source give for `FC(F)(F)C(F)(F)C(F)(F)C(F)(F)C(F)(F)C(F)(F)I` here?
A: inactive

Q: Which outcome does the source give for `O=C(O)CO` here?
A: inactive

Q: With `O=C(Cl)C(F)(F)C(F)(F)C(F)(F)C(=O)Cl` as the molecule, how does the outcome read?
A: inactive

Q: With `NC(N)=O` as the molecule, how does the outcome read?
A: inactive

Q: With `OCc1c[nH]c2ccccc12` as the molecule, how does the outcome read?
A: inactive

Q: Which outcome does the source give for `S=P(N1CC1)(N1CC1)N1CC1` here?
A: inactive

Q: For `CCCCC(CC)C(=O)OCCOCCOCCOC(=O)C(CC)CCCC` (stereo unspecified), which outcome is on record?
A: inactive

Q: With `CC(C)c1nnc2ccc(-c3ocnc3-c3cc(F)ccc3F)cn12` as the molecule, how does the outcome read?
A: inactive

Q: With `CCCCCCCC1CCC(=O)O1` (stereo unspecified) as the molecule, how does the outcome read?
A: inactive

Q: For `NCC(F)(F)C(F)(F)C(F)(F)C(F)(F)F`, which outcome is on record?
A: inactive

Q: Which AC50 does the source give for `CCCCCCCCCCCCCCO` here?
A: 129 µM (active)

Q: Which outcome does the source give for `CCCCCCCCCC` here?
A: inactive

Q: Which outcome does the source give for `OC(O)(C(F)C(O)(O)C(F)(F)F)C(F)(F)F` here?
A: inactive

Q: With `FC(F)=C(F)C(F)(F)C(F)(F)C(F)(F)C(F)(F)C(F)(F)C(F)(F)F` as the molecule, how does the outcome read?
A: inactive

Q: For `O=C(N[C@H](CO)[C@H](O)c1ccc([N+](=O)[O-])cc1)C(Cl)Cl`, which outcome is on record?
A: inactive

Q: For `OCCC(F)(F)C(F)(F)C(F)(F)C(F)(F)F`, which outcome is on record?
A: inactive
